# The list is not random: actives were taken first. Their share in the collection is about 9%.
# ALOX12 inh: ALOX12 (human) lipoxygenase inhibition; P18054; purified 12hLO, xylenol orange hydroperoxide absorbance; Potency, µM (titrated, usually from 108 µM), inactives show at the top dose activity change, negative = inhibition, usual class: inhibitors; 580,000 compounds, 1.1% hits; AID 1671190; also: % is scaled to controls: 0 for no effect and ±100 for the full control effect
#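 Hydroperoxide product was detected by ferrous iron/xylenol orange as the 573 to 405 nm absorbance ratio. Arachidonic acid at 40 uM (final) was turned over for 30 min at room temperature by 150 nM human 12hLO, pH 7.0 Hepes buffer, after 15 min compound preincubation.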
# G9a block: blocks human histone lysine methyltransferase G9a; 350,000 compounds, 8.8% hits; Q96KQ7; AID 504332; G9a H3K9 monomethylation, AlphaScreen, 2 h; Potency, µM (highest dose often 102 µM), for the others: top-dose activity, negative = inhibition, hits mostly inhibitors; also: % is scaled to controls: 0 for no effect and ±100 for the full control effect; nearly all actives have a fitted effect of over 75% in size
# Target sequence (Q96KQ7 913-1193 limits assumed): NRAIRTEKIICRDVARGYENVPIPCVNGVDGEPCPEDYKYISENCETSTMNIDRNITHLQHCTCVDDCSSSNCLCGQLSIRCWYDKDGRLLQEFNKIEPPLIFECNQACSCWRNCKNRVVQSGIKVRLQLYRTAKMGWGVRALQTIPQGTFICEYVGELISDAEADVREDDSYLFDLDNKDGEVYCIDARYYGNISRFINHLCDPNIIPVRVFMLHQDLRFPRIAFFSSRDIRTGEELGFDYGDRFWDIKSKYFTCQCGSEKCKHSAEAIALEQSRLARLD
#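 Step 1: enzyme (final 20 nM) with compound, 15 min RT. Step 2: substrate peptide 500 nM and SAM 20 uM, 2 h RT. Step 3: anti-H3K9me1 antibody and AlphaScreen beads, 10 min, then plate read.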
# JMJD2A Tudor: blocks the human JMJD2A Tudor domain; AlphaScreen JMJD2A-Tudor / H3K4me3 peptide binding; O75164; 390,000 compounds, 4.4% hits; AID 504339; Potency, µM (titrated, usually from 114 µM), for inactives: at the top dose activity change, negative = inhibition, hits mostly inhibitors; also: % is scaled to controls: 0 for no effect and ±100 for the full control effect; nearly all actives have a fitted effect of over 50% in size
# BAZ2B inh: blocks human BAZ2B; Q9UIF8; AlphaScreen BAZ2B-H3K14Ac peptide displacement; Potency, µM (titrated, usually from 114 µM), without a hit: at the top dose activity change, negative = inhibition, usual class: inhibitors; 360,000 compounds, 4.4% hits; AID 504333; also: % is scaled to controls: 0 for no effect and ±100 for the full control effect; nearly all actives have a fitted effect of over 60% in size
#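 AlphaScreen displacement of biotin-H3(5-23)K14Ac peptide (50 nM final) from BAZ2B (50 nM final) in PBS pH 7.4, 0.01% Tween-20; complex preformed 30 min RT, then compounds (top 110 uM) 30 min RT, beads 20 min dark.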
# HP1b binding inh: HP1-beta chromodomain-methylated histone interaction inhibition; AID 540317; P83916; Potency, µM (top dose mostly 114 µM), without a hit: top-dose activity change, negative = inhibition, hits mostly inhibitors; 390,000 compounds, 0.56% hits; AlphaScreen HP1-beta / biotin-H3K9me3 peptide binding; also: nearly all actives have a fitted effect of over 70% in size
# Target sequence (P83916 whole entry, looked up): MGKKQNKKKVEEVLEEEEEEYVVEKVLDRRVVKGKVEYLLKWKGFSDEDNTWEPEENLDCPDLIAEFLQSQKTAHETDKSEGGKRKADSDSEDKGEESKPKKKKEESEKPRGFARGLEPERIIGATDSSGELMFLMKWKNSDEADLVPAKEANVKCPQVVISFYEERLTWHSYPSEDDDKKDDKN
#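 Compound inhibition of the preformed complex between 50 nM HP1-beta and 50 nM biotinylated H3K9me3 peptide was read by AlphaScreen. Buffer was PBS pH 7.4 with 0.01% Tween-20. Incubations ran 30 min at room temperature, with 10 ug/mL donor/acceptor beads.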
# PLK1 PBD block: inhibitors of human PLK1 polo-box domain binding | AID 720504 | Plk1 PBD binding of FITC phosphopeptide, fluorescence polarization | 360,000 compounds, 2.8% hits | Potency, µM, for the others: max response, negative = inhibition, hits mostly inhibitors | P53350; also: series mostly up to about 57 µM; % is scaled to controls: 0 for no effect and ±100 for the full control effect; nearly all actives have a fitted effect of over 65% in size
# Active calls of the source: *; ? = inconclusive; . = no result given; [ ] = another dose, or the depositor's remark. Calls follow the shape of the dose curve; as a rule, active = well fitted curve in the direction sought with a large enough effect; inconclusive = small, poorly fitted or top-dose-only effect, or another doubt; inactive = no such curve, though single readings can be large; an effect the other way counts as inactive or inconclusive. Potency is read from the fitted curve at half-maximal effect.
SMILES,ALOX12 inh,G9a block,JMJD2A Tudor,BAZ2B inh,HP1b binding inh,PLK1 PBD block
O=C(CSc1nnc(CNC(=O)c2ccc(F)cc2)o1)Nc1nccs1,2.2%,.,-34.6%,79.4µM*,35.0%,?
Cc1cccc(-c2cccc(-c3cc(=O)oc4cc5c(cc34)OCO5)c2)c1,.,135.6%,.,.,.,.
Cc1nn(CC(=O)NCCN2CCCCCC2)c(=O)c2nn(-c3ccccc3)c(C)c12,-3.1%,-42.1%,-4.2%,-15.8%,18.5%,-16.9%
CCOc1ccccc1C=NN1CCCCCC1,?,.,44.7µM*,.,?,2.6%
N#CCN(CC#N)C(=O)Cc1cccs1,31.6µM*,.,.,.,.,.
Cc1nc2c(c(N3CCCC(COc4cccc(F)c4)C3)n1)CCNCC2 (configuration not stated),21.3%,.,.,.,.,.
CCCn1c(-c2ccc(F)cc2)n[nH]c1=S,?,22.4µM*,5.62µM*,17.2%,14.8%,-5.8%
O=C(NC(=S)Nn1cnnc1)c1ccccc1,35.5µM*,-11.7%[2.33 µM],-30.5%,-31.0%,-7.0%,?
CCc1cccc2sc(N(CCCN3CCOCC3)C(=O)CS(=O)(=O)c3ccccc3)nc12,-11.0%,6.1%,?,4.6%,16.9%,-7.5%
CCOC(=O)C1CCCCN1Cc1ccc(-c2ccccc2)cc1 (configuration not stated),?,?,20µM*,9.0%,-9.2%,-0.8%
Cc1nc(NC(=O)c2ccccc2)sc1-c1csc(Nc2ccc(Cl)cc2Cl)n1,.,25.1µM*,.,50.1µM*,.,.
N#Cc1ccc(CNc2ccc(F)cc2Cl)cc1,-0.7%,.,.,.,.,.
COc1cc(C2C3=C(CCCC3=O)OC3=C2C(=O)CCC3)cc(Br)c1OCC(=O)O,-2.6%,.,.,.,.,.
CCOc1ccc(N2CC(C(=O)Nc3ccccc3N3CCCC3)CC2=O)cc1 (configuration not stated),7.3%,.,-28.8%,?,20.6%[57 µM],-1.6%
CCOC(=O)C(NC(=O)c1ccccc1F)(Nc1cc(C)on1)C(F)(F)F (configuration not stated),-15.8%,-8.9%,-12.2%,4.2%,31.7%,2.1%
O=[N+]([O-])c1ccc(N/N=C\c2cccnc2)nc1,0.0%,.,-11.1%,-11.2%,54.3%,-17.9%
CC1(C)Cc2c(sc(NC(=O)C(=O)NCCCN3CCOCC3)c2C#N)CO1,4.5%,22.4µM*,2.3%,-19.6%,22.3%,11.9µM*
CCCCOc1ncnc2c1[nH]c1ccccc12,35.2%,0.2%,-5.8%,-2.4%,23.4%,-2.1%
CCc1ccc(-c2c(C)sc(NC(C)=O)c2C(N)=O)cc1,-24.5%,11.2µM*,?,-7.7%,-33.7%,26.7µM*
CC(C(=O)O)n1ncc2ccccc2c1=O (configuration not stated),15.5%,-2.3%,-15.4%[11.4 µM],-18.9%,5.6%,10.6µM*
CCN(CC)S(=O)(=O)c1cccc(-c2nnc(-c3ccc(C)cc3)o2)c1,0.0%,10.2%[2.33 µM],?,-5.2%,19.6%,-11.2%
CCOC(=O)c1c(NC(=O)COc2cccc(C)c2C)sc2c1CCCCC2,-17.6%,11.2µM*,-11.4%,1.6%,-10.6%,.
COc1ccc(C(=O)N(CC(=O)Nc2sc(C)c(C)c2C(N)=O)C2CCCC2)cc1,-9.4%,25.3%,-32.5%,-15.1%,1.5%,-1.3%
CC1(C)OC(c2ccccc2)=C/C(=C/C=C2C(=O)c3ccccc3C2=O)O1,-3.7%,2.51µM*,3.16µM*,1.41µM*,?,3.1%
COc1ccc2nc(SCCN(C)C)[nH]c2c1,0.0%,?,-21.2%,50.1µM*,?,-5.0%
SMILES,ALOX12 inh,G9a block,JMJD2A Tudor,BAZ2B inh,HP1b binding inh,PLK1 PBD block
O=CN1CCCN(C(=O)CC2C(=O)NCCN2Cc2cccc(Oc3ccccc3)c2)CC1 (configuration not stated),-8.1%,44.7µM*,-16.9%,-35.9%,46.6%,-12.7%
O=C(NCc1cccs1)C1CCCN(c2ncccn2)C1 (configuration not stated),-7.9%,?,-14.9%,51.7%,25.6%,-6.6%
O=S(=O)(/N=C/N1CCOCC1)c1ccc(Cl)cc1,32.8%,?,4.1%,-3.1%,38.7%,-4.7%
CCCCC(=O)Nc1ccc2c(c1)nc1n2CCOC1,0.0%,10.5%,79.4µM*,7.2%,-11.5%,?
CCN1CC2=C(OC(N)=C(C#N)C2c2cccs2)/C(=C\c2cccs2)C1 (configuration not stated),-21.4%,44.7µM*,?,35.5µM*,?,-17.4%
N#CCCn1cc(C=O)c(-c2cccs2)n1,0.0%,7.8%,?,-4.5%,-11.2%,26.7µM*
Cc1ccc(NC(=O)/C(=C\c2ccc([N+](=O)[O-])cc2)NC(=O)c2ccccc2)cc1,-10.1%,-11.9%[0.0925 µM],7.7%,1.4%,25.8%,-2.3%
COc1ccc2[nH]cc(CCNc3cc(-c4ccccc4C)ncn3)c2c1,?,-29.3%[0.501 µM],.,.,.,.
Nc1nc(SCC(=O)N2N=C3/C(=C/c4ccco4)CCCC3C2c2ccco2)n[nH]1 (configuration not stated),1.8%,?,-32.9%,50.1µM*,-8.0%,-9.0%
NC(=O)CSc1nnc(-c2ccc(S(=O)(=O)N3CCCC3)cc2)n1CC1CCCO1 (configuration not stated),8.7%,41.2%,-3.5%,2.7%,16.7%,4.1%
Cn1cccc1/C=C1\CC(C(C)(C)C)C/C(=C\c2cccn2C)C1=O (configuration not stated),?,?,39.8µM*,28.2µM*,?,-11.4%
CC(C)C[C@@H](CN1CCCC1CN1C(=S)NC[C@@H]1Cc1ccccc1)N1C[C@H](Cc2ccccc2)N(CC2CCCCCC2)C1=S (some centres not stated),35.5µM*,.,.,.,.,-9.7%
COc1ccc(CCNC(=O)CSc2ccsc2[N+](=O)[O-])cc1OC,-13.8%,-32.9%,-24.1%,-15.9%,20.3%,-11.1%
CCCS(=O)(=O)NC(=O)C1(C)CCN(C(=O)c2ccc(C(F)(F)F)cc2)C1 (configuration not stated),-7.5%,.,.,.,.,-10.7%
CCc1c(C)sc(NC(=O)c2cc(-c3ccco3)on2)c1C#N,?,12.6µM*,-18.6%,-0.7%,-13.8%,26.7µM*
CCCCNC(=O)CSc1nc(O)cc(=O)n1C1CCCC1,4.8%,7.2%,-11.3%,-5.3%,23.7%,2.5%
CCc1nc(-c2ccccc2)c2ccccn12,1.0%,15.8µM*,2.4%,.,34.6%,-1.4%
O=C(c1ccc(CNS(=O)(=O)c2ccccc2)cc1)N1CCN(c2ccccn2)CC1,0.0%,-9.5%[59 µM],-3.5%,?,31.7%,-0.3%
COC(=O)c1ccc(CN(c2ccc(C)cc2)S(=O)(=O)c2ccc3c(c2)OCCO3)o1,0.0%,8.6%[59 µM],-30.8%[11.4 µM],6.0%,-9.5%,2.99µM*
COc1ccc2[nH]cc(S(=O)(=O)c3ccc(F)cc3)c(=O)c2c1,-51.3%,9.2%,-14.9%,7.3%,20.1%,-22.0%
CCCCn1c(=O)[nH]c(=O)c2c1nc(-c1ccc(-c3ccccc3Br)o1)n2CC,?,10µM*,-18.8%,-8.7%,15.6%,-18.7%
O=C(O)CC1C(=O)NCCN1Cc1ccc(F)cc1Cl (configuration not stated),19.2%,.,.,.,.,.

# Bioassay records: PubChem, National Center for Advancing Translational Sciences (NCATS)
